Among the test systems are PLK2; PLK3; PLK4; PRKCD; PRKCE; PRKCH; PRKCI; PRKCQ; PRKD1; PRKD2; PRKD3; PRKG1; PRKG2; PRKX; PRP4; QSK; RAF1; RET.
Common to all, as to details: concentration: 1 μM, replicates: in singlicate; n = 1
A further test deals with T1, PRKR.
T1 construct: gene EIF2AK2

In the next test the test system is T2, PYK2.
T2 construct: gene PTK2B
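Further: KINOMEscan kinase panel screen.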

For `O=C(Nc1cccc(-c2nn3ncccc3c2-c2ccnc(Nc3ccccc3)n2)c1)c1c(F)cccc1F` [GSK198271], the “%Inh” value with PLK2 is given as 55%; in the test with PLK3, 82%; in the test with PLK4, 1%; in the test with PRKCD, 0%; in the test on PRKCE it was 8%; in the test with PRKCH, 16%. Also, the “%Inh” value with PRKCI was 9%; with PRKCQ it was 48%; in the test with PRKD1 it was 27%; in the test with PRKD2 it was 20%; in the test on PRKD3, 47%; in the test with PRKG1 it was 0%. The “%Inh” value with PRKG2 is given as 0%; with PRKR it was 0%; with PRKX, 11%; with PRP4, 6%; with PYK2 it was 27%; with QSK, 10%. Further, the results for the “%Inh” value in the test with RAF1 and in the test on RET were 94.1% and 99.7%, respectively.
With `O=C(NC1CCN(c2ccnc(Nc3ccc(F)cc3)n2)C1)c1cc2ccccc2s1` (stereo not drawn) [GSK1379716], the “%Inh” value was determined as 0% in the test with PLK2; 0% in the test on PLK3; 1% in the test on PLK4; 0% in the test on PRKCD; 2% with PRKCE; 30% in the test on PRKCH. The “%Inh” value is listed as 15% in the test on PRKCI; 16% with PRKCQ; 21% with PRKD1; 28% in the test with PRKD2; 9% with PRKD3; 7% with PRKG1. For the same molecule, the “%Inh” value with PRKG2 was 0%; in the test with PRKR, 0%; in the test with PRKX, 4%; with PRP4, 45%; with PYK2 it was 15%; in the test on QSK it was 10%. The “%Inh” value with RAF1 amounted to 17%; in the test on RET it was 10%.
For `CCS(=O)(=O)c1ccc(OC)c(Nc2nccc(-c3c(-c4cccc(NC(=O)c5c(F)cccc5F)c4)nn4ncccc34)n2)c1` [GSK326180], the “%Inh” value with PLK2 was 0%; in the test with PLK3 it was 5%; in the test on PLK4 it was 16%; in the test on PRKCD, 0%; in the test on PRKCE, 12%; with PRKCH, 18%. In addition, the “%Inh” value came to 16% with PRKCI; 27% with PRKCQ; 0% with PRKD1; 9% in the test on PRKD2; 12% in the test with PRKD3; 6% with PRKG1. The “%Inh” value in the test with PRKG2 turned out to be 3%; in the test with PRKR, 0%; in the test on PRKX it was 18%; in the test on PRP4, 20%; in the test with PYK2, 12%; in the test with QSK, 7%. Further, the “%Inh” value in the test with RAF1 came to 93.2%; in the test with RET it was 20%.
As to `CN(C)Cc1ccc(-c2ccc3c(Nc4ccc(Oc5ccccn5)cc4)ccnc3c2)o1` [GW567148], the “%Inh” value is listed as 0% in the test with PLK2; 0% with PLK3; 37% in the test on PLK4; 0% in the test on PRKCD; 0% in the test on PRKCE; 7% in the test on PRKCH. In addition, the “%Inh” value in the test on PRKCI turned out to be 0%; in the test with PRKCQ, 0%; in the test with PRKD1 it was 0%; in the test with PRKD2 it was 4%; in the test on PRKD3, 0%; in the test on PRKG1, 0%. Also, the “%Inh” value amounted to 0% in the test on PRKG2; 0% with PRKR; 22% with PRKX; 4% with PRP4; 0% in the test on PYK2; 0% with QSK. Further, the “%Inh” value with RAF1 was 0%; in the test with RET, 1%.
Turning to `CNC(=O)c1ccccc1Nc1nc(Nc2ccc(N3CCOCC3)cc2)ncc1Cl.Cl` [GSK1576028], the “%Inh” value is 81% in the test on PLK2; 85% in the test with PLK3; 100% in the test with PLK4; 24% with PRKCD; 64% in the test with PRKCE; 0% in the test on PRKCH. Further, the “%Inh” value is given as 11% in the test on PRKCI; 84% in the test with PRKCQ; 0% in the test on PRKD1; 17% in the test on PRKD2; 81% with PRKD3; 74% in the test with PRKG1. Also, the “%Inh” value worked out at 88% in the test on PRKG2; 72% in the test on PRKR; 17% in the test with PRKX; 77% in the test on PRP4; 99.7% with PYK2; 18% in the test with QSK. The “%Inh” value is given as 0% with RAF1 and 100% in the test with RET.
For `Clc1ccc(-c2nn3ncccc3c2-c2ccnc(Nc3ccc4c(c3)OCCO4)n2)cc1` [GW829116], the “%Inh” value came out at 0% in the test on PLK2; 7% with PLK3; 2% with PLK4; 0% in the test on PRKCD; 1% in the test on PRKCE; 0% in the test on PRKCH. The “%Inh” value was 0% in the test on PRKCI; 22% in the test with PRKCQ; 0% in the test on PRKD1; 1% in the test with PRKD2; 3% in the test with PRKD3; 0% in the test on PRKG1. Besides, the “%Inh” value in the test with PRKG2 was determined as 0%; with PRKR, 0%; in the test on PRKX, 0%; in the test on PRP4, 0%; with PYK2, 24%; with QSK it was 0%. The “%Inh” value in the test with RAF1 was 16%; with RET it was 24%.
On to `O=C(Nc1cccc(-c2nn3ccccc3c2-c2ccnc(Nc3cccc(F)c3)n2)c1)c1c(F)ccc(F)c1Cl` [GSK357952], for which the “%Inh” value came out at 0% with PLK2; 2% in the test on PLK3; 0% in the test with PLK4; 8% in the test on PRKCD; 0% with PRKCE; 31% in the test with PRKCH. The “%Inh” value in the test with PRKCI is reported as 0%; with PRKCQ it was 38%; in the test with PRKD1, 21%; with PRKD2, 0%; with PRKD3, 39%; with PRKG1, 1%. Besides, the “%Inh” value in the test with PRKG2 is reported as 1%; in the test with PRKR, 0%; with PRKX, 22%; in the test on PRP4, 8%; in the test with PYK2 it was 0%; in the test on QSK, 5%. Moreover, the “%Inh” value in the test with RAF1 is 79%; with RET, 84%.
For the molecule `Cc1ccc(F)c(C(=O)Nc2cccc(-c3nn4ccccc4c3-c3ccnc(Nc4cccc(F)c4)n3)c2)c1F` [GSK361061], the “%Inh” value stood at 3% in the test with PLK2; 9% in the test with PLK3; 10% in the test with PLK4; 25% in the test on PRKCD; 2% in the test on PRKCE; 25% in the test on PRKCH. Besides, the “%Inh” value in the test on PRKCI is reported as 0%; with PRKCQ, 27%; in the test with PRKD1 it was 14%; in the test with PRKD2, 12%; in the test on PRKD3, 32%; in the test on PRKG1, 18%. Also, the “%Inh” value was 0% with PRKG2; 0% with PRKR; 12% with PRKX; 15% in the test with PRP4; 0% in the test on PYK2; 17% in the test with QSK. The “%Inh” value in the test on RAF1 is recorded as 87%; in the test with RET, 96.3%.
Regarding `Cc1occc1-c1ncc(OC[C@@H](N)Cc2c[nH]c3ccccc23)cc1-c1ccc2[nH]nc(C)c2c1.O=C(O)C(F)(F)F` [GSK682037], the “%Inh” value with PLK2 stood at 0%; with PLK3, 0%; in the test with PLK4, 0%; in the test on PRKCD it was 100%; in the test with PRKCE, 99.8%; with PRKCH, 97.5%. Besides, the “%Inh” value worked out at 28% with PRKCI; 97.7% in the test with PRKCQ; 90% in the test with PRKD1; 99.6% with PRKD2; 95.6% in the test on PRKD3; 57% with PRKG1. The “%Inh” value was found to be 14% with PRKG2; 0% in the test with PRKR; 56% with PRKX; 11% with PRP4; 49% in the test on PYK2; 11% in the test with QSK. The results for the “%Inh” value with RAF1 and with RET were 11% and 84%, respectively.

The record behind these values is PMC5540273 (PLoS ONE, 2017).
